Published antibiotic growth screens (doi:10.1016/j.cell.2020.01.021)
The full ranking holds about 2,300 compounds; the median of “relative growth” is about 1, and the lowest 2% start at about 0.046. Not all results are given here.

tested on: E. coli BW25113; assay: relative growth (fraction of control); higher = less inhibition; details: 50 µM

SMILES	relative growth
C=C1C2CCC3(C)C(c4ccoc4)OC(=O)CC13OC1CC(O)C(C)(C)C(CC(=O)OC)C12C (stereo not drawn) [3alpha-HYDROXY-3-DEOXYANGOLENSIC ACID METHYL ESTER]	1.03
OCC(O)C(O)CO (stereo not drawn)	0.882
Cl.NC(=O)CCC(N)C(=O)O (stereo not drawn)	1.03
CCN(CCCc1ccccc1)CCCc1ccccc1.O=C(O)CC(O)(CC(=O)O)C(=O)O	0.881
CN(C)CC(c1ccc(O)cc1)C1(O)CCCCC1.O=C(O)CCC(=O)O (stereo not drawn)	1.14
CC1=C(C(=O)O)N2C(=O)C(NC(=O)C(N)c3ccccc3)C2SC1 (stereo not drawn)	1.03
O=C(O)C=CC(=O)O.OCCOCCN1CCN(C2=Nc3ccccc3Sc3ccccc32)CC1	0.3
CC1CC2C3CCC4=CC(=O)C=CC4(C)C3(F)C(O)CC2(C)C1(O)C(=O)CO (stereo not drawn)	0.933
C1CCC(C(CC2CCCCN2)C2CCCCC2)CC1.O=C(O)C=CC(=O)O (stereo not drawn)	0.52
CCN1CCCC1CNC(=O)c1cc(S(N)(=O)=O)ccc1OC (stereo not drawn)	1.04
CC12CCC(CC1)C(C)(C)O2	1.06
Cc1ccccc1C(OCCN(C)C)c1ccccc1.O=C(O)CC(O)(CC(=O)O)C(=O)O (stereo not drawn)	1.01
COCCCCC(=NOCCN)c1ccc(C(F)(F)F)cc1.O=C(O)C=CC(=O)O	0.949
Nc1nc(N)nc(-c2cc(Cl)ccc2Cl)n1.O=C(O)C=CC(=O)O	1.04
CC(N)C(O)c1cccc(O)c1.O=C(O)C(O)C(O)C(=O)O (stereo not drawn)	0.957
Cc1ccc(S(=O)(=O)O)cc1.NC1CCN(c2nc3c(cc2F)c(=O)c(C(=O)O)cn3-c2ccc(F)cc2F)C1.O (stereo not drawn)	0.0925
C=CC1=C(C)c2cc3[nH]c(cc4nc(cc5[nH]c(cc1n2)c(C)c5CCC(=O)O)C(CCC(=O)O)=C4C)c(C)c3C=C	2.63
CNC(C)C1CCC(N)C(OC2C(N)CC(N)C(OC3OCC(C)(O)C(NC)C3O)C2O)O1.O=S(=O)(O)O (stereo not drawn)	0.786
Cc1cc(C=Cc2ccc3cc(N(C)C)ccc3[n+]2C)c(C)n1-c1ccccc1.O=C([O-])c1cc2ccccc2c(Cc2c(O)c(C(=O)O)cc3ccccc23)c1O	0.996
CC(C)Cc1ccc(C(C)C(=O)O)cc1 (stereo not drawn)	0.933
CCN(CC)C(=O)N1CCN(C)CC1.O=C(O)CC(O)(CC(=O)O)C(=O)O	1.1
O=C(O)c1cc2ccccc2c(Cc2c(O)c(C(=O)O)cc3ccccc23)c1O.OCCOCCN1CCN(C(c2ccccc2)c2ccc(Cl)cc2)CC1	1.17
CC(CN(C)C)CN1c2ccccc2CCc2ccccc21.O=C(O)C=CC(=O)O (stereo not drawn)	1.01
CCCCCCCCCCCCCCCC(=O)NCCO	1.06

SMILES	relative growth
COC1C(C(=O)O)OC(C)C(O)C1O.COC1OC(C(=O)O)C(O)C(O)C1O (stereo not drawn) [ALGINIC ACID [Mol Wt ~200,000; monomers shown]]	0.862
CN1CCC(=C2c3ccccc3CC(=O)c3sccc32)CC1.O=C(O)C=CC(=O)O	1.03
C=CC1CN2CCC1CC2C(O)c1ccnc2ccc(OC)cc12.O=C(O)C(O)C(O)C(O)C(O)CO (stereo not drawn)	0.949
CC(=O)c1ccc2c(c1)N(CCCN(C)C)c1ccccc1S2.O=C(O)C=CC(=O)O	0.983
CC1OC(OC2C(O)CC(OC3C(O)CC(OC4CCC5(C)C(CCC6C5CC(O)C5(C)C(C7=CC(=O)OC7)CCC65O)C4)OC3C)OC2C)CC(O)C1O (stereo not drawn)	1.13
Cl.Cl.O=C(O)COCCN1CCN(C(c2ccccc2)c2ccc(Cl)cc2)CC1 (stereo not drawn)	0.982
C[N+](C)(C)CC(O)CC(=O)[O-] (stereo not drawn)	0.989
CCOC(=O)C1=C(COCCN)NC(C)=C(C(=O)OC)C1c1ccccc1Cl.O=S(=O)(O)c1ccccc1 (stereo not drawn)	0.929
COCCc1ccc(OCC(O)CNC(C)C)cc1.O=C(O)C(O)C(O)C(=O)O (stereo not drawn)	1.17
COC1C(O)C(O)C(O)C(O)C1O (stereo not drawn)	0.97
COc1cccc2c1C(=O)c1c(O)c3c(c(O)c1C2=O)CC(O)(C(=O)CO)CC3OC1CC(N)C(O)C(C)O1 (stereo not drawn)	1.02
Cn1c(=O)c2[nH]cnc2n(C)c1=O	1.07
CN1CCC(=C2c3ccccc3Sc3ccccc32)CC1.O=C(O)C=CC(=O)O	0.967
CC[N+](CC)(CC(=O)Nc1c(C)cccc1C)Cc1ccccc1.O=C([O-])c1ccccc1	1.01
O=c1[nH]cc(F)c(=O)[nH]1	0.475
COc1ccc(CC2c3cc(OC)c(OC)cc3CC[N+]2(C)CCC(=O)OCCCCCOC(=O)CC[N+]2(C)CCc3cc(OC)c(OC)cc3C2Cc2ccc(OC)c(OC)c2)cc1OC.O=S(=O)([O-])c1ccccc1.O=S(=O)([O-])c1ccccc1 (stereo not drawn)	0.995
CCN(CC)CCOc1ccc(C(=C(Cl)c2ccccc2)c2ccccc2)cc1.O=C(O)CC(O)(CC(=O)O)C(=O)O	0.86
CCOC(=O)Nc1ccc(NCc2ccc(F)cc2)nc1N.O=C(O)C=CC(=O)O	0.989
Cc1cc2nc3c(=O)[nH]c(=O)nc-3n(CC(O)C(O)C(O)COP(=O)([O-])O)c2cc1C.[Na+] (stereo not drawn)	0.981
CCC(C)C1OC2(CCC1C)CC1CC(CC=C(C)C(OC3CC(OC)C(OC4CC(OC)C(O)C(C)O4)C(C)O3)C(C)C=CC=C3COC4C(O)C(C)=CC(C(=O)O1)C34O)O2 (stereo not drawn)	0.874
CN(C)CCOC(c1ccccc1)c1ccccc1.Cn1c(=O)c2[nH]c(Cl)nc2n(C)c1=O	0.0491
Cn1c(=O)cc(N2CCCC(N)C2)n(Cc2ccccc2C#N)c1=O.O=C(O)c1ccccc1 (stereo not drawn)	1.05
O.OCC(O)C(O)C(OC1OC(CO)C(O)C(O)C1O)C(O)CO (stereo not drawn)	0.993
CC12CCC3c4ccc(O)cc4CCC3C1CC(O)C2O (stereo not drawn)	1.07

SMILES	relative growth
CC(CN(C)C)CN1c2ccccc2Sc2ccccc21.O=C(O)C(O)C(O)C(=O)O (stereo not drawn)	0.971
CC(=O)NCC(=O)O.CC(=O)NCC(=O)O.N=C(N)c1ccc(N=NNc2ccc(C(=N)N)cc2)cc1	1.01
CCOCC(O)COc1ccc(NC(=O)CC[S+](C)C)cc1.Cc1ccc(S(=O)(=O)[O-])cc1 (stereo not drawn)	1.09
O=C(O)CC(O)(CC(=O)O)C(=O)O	1.02
CN(CCOc1ccc(CC2SC(=O)NC2=O)cc1)c1ccccn1.O=C(O)C=CC(=O)O (stereo not drawn)	0.921
CC(C)C(=O)Oc1ccc(CO)cc1C(CCN(C(C)C)C(C)C)c1ccccc1.O=C(O)C=CC(=O)O (stereo not drawn)	0.804
C[n+]1cc2c3c(ccc2c2ccc4cc5c(cc4c21)OCO5)OCO3.[Cl-]	0.639
CC(CCC(=O)O)C1CCC2C3C(O)CC4CC(O)CCC4(C)C3CCC12C (stereo not drawn)	0.976
CCOCCn1c(N2CCCN(C)CC2)nc2ccccc21.O=C(O)C=CC(=O)O.O=C(O)C=CC(=O)O	1.11
NCC1OC(OC2C(N)CC(N)C(OC3OC(CO)C(O)C(N)C3O)C2O)C(O)C(O)C1O.O=S(=O)(O)O (stereo not drawn)	0.935
CC(C)(C)NCC(O)COc1nsnc1N1CCOCC1.O=C(O)C=CC(=O)O (stereo not drawn)	0.974
CCCc1nn(C)c2c(=O)[nH]c(-c3cc(S(=O)(=O)N4CCN(C)CC4)ccc3OCC)nc12.O=C(O)CC(O)(CC(=O)O)C(=O)O	0.963
C[N+](C)(CCOc1ccccc1)Cc1ccccc1.O=C([O-])c1cc2ccccc2cc1O	0.93
COc1cccc2c1C(=O)c1c(O)c3c(c(O)c1C2=O)CC(O)(C(=O)CO)CC3OC1CC(N)C(O)C(C)O1.Cl (stereo not drawn)	1.02
CC12CCC3C(=CCc4cc(O)ccc43)C1CCC2=O (stereo not drawn)	0.988
CCC1OC(=O)C(C)C(OC2CC(C)(OC)C(O)C(C)O2)C(C)C(OC2OC(C)CC(N(C)C)C2O)C(C)(O)CC(C)C(=O)C(C)C(O)C1(C)O.CCCCCCCCCCCCCCCCCC(=O)O (stereo not drawn)	0.665
NCCCC(N)C(=O)O.NCCCC(N)C(=O)O.O=C(O)CCC(=O)C(=O)O	1.09
C=CC1CN2CCC1CC2C(O)c1ccnc2ccc(OC)cc12 (stereo not drawn)	1.02
Cc1ccsc1C=CC1=NCCCN1C.O=C(O)CC(O)(CC(=O)O)C(=O)O	0.986
CN(C)C1C(O)=C(C(N)=O)C(=O)C2(O)C(O)=C3C(=O)c4c(O)cccc4C(C)(O)C3CC12.Cl (stereo not drawn)	0.0522
CN1CCN(C2=Nc3ccccc3Oc3ccc(Cl)cc32)CC1.O=C(O)CCC(=O)O	1.08
C#CCCCCCCCCCCCC(O)CC(O)COC(C)=O.C=CCCCCCCCCCCCC(O)CC(O)COC(C)=O (stereo not drawn)	1.03
CCN(CC)CCOCCOC(=O)C1(c2ccccc2)CCCC1.O=C(O)CC(O)(CC(=O)O)C(=O)O	1.08
CN(C)CCC(c1ccc(Cl)cc1)c1ccccn1.O=C(O)C=CC(=O)O (stereo not drawn)	0.967

SMILES	relative growth
CCCCCCc1ccc(O)cc1O.Nc1c2ccccc2nc2ccccc12	0.591
Cl.N[C@H](Cc1ccccc1)C(=O)O	1
O=C(O)C(O)C(O)C(=O)O.OCc1cccnc1 (stereo not drawn)	1.06
CNCC(O)C(O)C(O)C(O)CO.Cc1c(Nc2ncccc2C(=O)O)cccc1C(F)(F)F	1.04
CCCCCNC(=N)NN=Cc1c[nH]c2ccc(OC)cc12.O=C(O)C=CC(=O)O	0.879
CCN(CC)CCOCCOC(=O)C(CC)(CC)c1ccccc1.O=C(O)CC(O)(CC(=O)O)C(=O)O	1.1
CN1CCCN=C1C=Cc1cccs1.O=C(O)c1cc2ccccc2c(Cc2c(O)c(C(=O)O)cc3ccccc23)c1O	1.13
CCC1OC(=O)CC(O)C(C)C(OC2OC(C)C(OC3CC(C)(O)C(O)C(C)O3)C(N(C)C)C2O)C(CC=O)CC(C)C(=O)C=CC(C)=CC1COC1OC(C)C(O)C(OC)C1OC.O=C(O)C(O)C(O)C(=O)O (stereo not drawn)	1.09
CC(=O)OC1CC2(C)C(CC(O)C3C4(C)CCC(O)C(C)C4CCC32C)C1=C(CCC=C(C)C)C(=O)O (stereo not drawn)	1.12
NNC(=O)c1ccncc1.Nc1ccc(C(=O)O)c(O)c1	0.943
O=C(O)CCC(=O)O.O=C(OC1CN2CCC1CC2)N1CCc2ccccc2C1c1ccccc1 (stereo not drawn)	1.02
CCC(=O)OC1C(OC2C(C)C(OC3CC(C)(OC)C(O)C(C)O3)C(C)C(=O)OC(CC)C(C)(O)C(O)C(C)C(=O)C(C)CC2(C)O)OC(C)CC1N(C)C.CCCCCCCCCCCCOS(=O)(=O)O (stereo not drawn)	0.953
Oc1ccc(Cl)c2cccnc12	0.421
CN1CCc2nc(C(=O)NC3CC(C(=O)N(C)C)CCC3NC(=O)C(=O)Nc3ccc(Cl)cn3)sc2C1.Cc1ccc(S(=O)(=O)O)cc1.O (stereo not drawn)	1.01
CC(=O)c1ccc2c(c1)N(CCCN1CCN(CCO)CC1)c1ccccc1S2.O=C(O)C=CC(=O)O	1.17
CC(=O)OCC(=O)C1(O)C(C)CC2C3CCC4=CC(=O)C=CC4(C)C3(F)C(O)CC21C (stereo not drawn)	0.913
OCC(O)C(O)C(OC1OC(CO)C(O)C(O)C1O)C(O)CO (stereo not drawn)	0.991
CC1CC2C3CCC4=CC(=O)C=CC4(C)C3(F)C(O)CC2(C)C1(O)C(=O)COP(=O)([O-])[O-].[Na+].[Na+] (stereo not drawn)	1.1
CN1C(C)(C)CCCC1(C)C.O=C(O)C(O)C(O)C(=O)O	0.993
CN(C)CCN(Cc1ccccc1)c1ccccn1.O=C(O)CC(O)(CC(=O)O)C(=O)O	0.763
CCC(=C(c1ccccc1)c1ccc(OCCN(C)C)cc1)c1ccccc1.O=C(O)CC(O)(CC(=O)O)C(=O)O	0.642
